The list is not random: actives were taken first. Their share in the collection is about 10%.
Mm-Cpn inhibitor = blocks the Methanococcus maripaludis chaperonin Mm-Cpn | 0.031% of 330,000 active | purified Mm-Cpn ATPase, ADP Transcreener TR-FRET | AID 504842 | Potency, µM (top dose mostly 76.9 µM), for inactives: at the highest dose activity, negative = inhibition, usual class: inhibitors; further: potency means the concentration at half of the fitted maximal effect; nearly all actives have a fitted effect of over 80% in size
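ATPase turnover read by TR-FRET ADP competition (Eu cryptate antibody/ADP-d2, 665/590 nm): 10uM ATP final, 25nM Mm-CPN final, 30 min 37degC after 10-min compound preincubation, pH 7.4 Tris/KCl/MgCl2/DTT buffer.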
PLK1 PBD block = PLK1 (human) polo-box domain binding inhibition. Plk1 PBD binding of FITC phosphopeptide, fluorescence polarization. Potency, µM, for inactives: max response, negative = inhibition, most hits filed as inhibitors. 2.8% of 360,000 active; further: potency means the concentration at half of the fitted maximal effect; series mostly up to about 57 µM; nearly all actives have a fitted effect of over 65% in size
G9a block = G9a (human) methyltransferase inhibition | Q96KQ7 | G9a H3K9 monomethylation, AlphaScreen, 2 h | 8.8% of 350,000 active | AID 504332 | Potency, µM (titrated, usually from 102 µM), inactives show at the top dose activity, negative = inhibition, usual class: inhibitors; further: potency means the concentration at half of the fitted maximal effect; nearly all actives have a fitted effect of over 75% in size
Target sequence (Q96KQ7 913-1193 limits assumed): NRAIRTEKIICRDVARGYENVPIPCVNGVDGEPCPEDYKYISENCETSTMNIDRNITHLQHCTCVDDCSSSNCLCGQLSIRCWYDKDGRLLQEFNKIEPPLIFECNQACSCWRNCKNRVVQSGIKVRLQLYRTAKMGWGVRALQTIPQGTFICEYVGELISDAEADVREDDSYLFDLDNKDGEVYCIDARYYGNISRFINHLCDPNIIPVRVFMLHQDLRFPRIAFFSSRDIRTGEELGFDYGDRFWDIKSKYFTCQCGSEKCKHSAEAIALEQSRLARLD
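Using a bead-based AlphaScreen, monomethylated H3K9 product from 2 h room-temperature reactions (G9a 20 nM, peptide 500 nM, SAM 20 uM) was detected with 0.5 ug/mL rabbit anti-H3K9me1 antibody.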
CCT modulator = cytosolic chaperonin activity modulation; purified chaperonin ATPase assay, HTRF ADP detection, 30 min; 0.3% of 360,000 active; AID 651819; activity change, % (no concentration beside the values), hits read low; in the data active means activity change below about -30%
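First, chaperonin was dispensed at 40 nM or 20 nM final depending on batch activity. Next, compounds were pinned at 76 uM and ATP added at 10 uM. After 30 min at 37 °C, ADP detection reagents ran 30 min at ambient temperature.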
Sfp PPTase inh = inhibitors of Bacillus subtilis Sfp phosphopantetheinyl transferase | AID 1490 | Biochemical Sfp PPTase activity, qHTS | Potency, µM, for inactives: largest response in the series, negative = inhibition, hits mostly inhibitors | 3.5% of 310,000 active;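 further: the enzyme is Sfp with the accession as filed and its product quenches rhodamine fluorescence; potency means the concentration at half of the fitted maximal effect; 0% = enzyme reaction without inhibitor and -100% = no enzyme wells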
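Compounds were incubated with enzyme (final 15 nM) for 15 min at room temperature before substrate addition started the reaction. Fluorescence at 525 nm excitation, 598 nm emission was recorded immediately and after 30 minutes.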
VDR inh = blocks the human vitamin D receptor; 0.93% of 400,000 active; AID 504847; VDR-SRC2-3 peptide fluorescence polarization, 2 h; Potency, µM, without a hit: max response, negative = inhibition, hits mostly inhibitors; further: potency means the concentration at half of the fitted maximal effect
Target sequence (P11473 whole entry, looked up): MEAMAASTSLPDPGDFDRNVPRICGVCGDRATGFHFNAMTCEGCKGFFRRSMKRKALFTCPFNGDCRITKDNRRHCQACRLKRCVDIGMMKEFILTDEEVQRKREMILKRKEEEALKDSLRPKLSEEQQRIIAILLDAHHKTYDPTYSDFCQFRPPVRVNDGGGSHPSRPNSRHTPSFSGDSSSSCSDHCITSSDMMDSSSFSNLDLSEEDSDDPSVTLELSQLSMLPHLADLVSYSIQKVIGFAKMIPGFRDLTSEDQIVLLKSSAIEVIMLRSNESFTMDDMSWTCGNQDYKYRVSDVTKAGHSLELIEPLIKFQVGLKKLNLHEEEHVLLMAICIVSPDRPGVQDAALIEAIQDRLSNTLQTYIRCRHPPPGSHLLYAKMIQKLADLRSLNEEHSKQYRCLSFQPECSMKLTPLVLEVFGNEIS
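Reagent solutions, kept cold and dark, are dispensed first; compounds are then pinned in at 23 nl, plates briefly spun, and incubated 2 h at ambient temperature. Inhibition of VDR–SRC2-3 peptide binding is read by fluorescence polarization.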
Numbers without * were called inactive; ? = inconclusive; nt = no result shown; [ ] = remark or other dose. Unless noted, the call rests on the fitted dose curve; in most records, active means well fitted curve in the direction sought with a large enough effect; inconclusive means small, poorly fitted or top-dose-only effect, or another doubt; inactive means no such curve, though single readings can be large; an effect the other way counts as inactive or inconclusive. Unless noted, on the % scale 0 is the no-effect control and ±100 the full control effect.

SMILES	Mm-Cpn inhibitor	PLK1 PBD block	G9a block	CCT modulator	Sfp PPTase inh	VDR inh
O=[N+]([O-])c1ccc(C(=Nc2cccc3ccccc23)N2CCOCC2)cc1	0.3%	-8.3%	44.7µM*	-4.3	2.6%	-4.2%
Cc1cc(NC(=O)c2cc(-c3ccco3)on2)nn1Cc1ccc(Cl)cc1	1.0%	-9.4%	nt	0.0	17.8µM*	1.5%
CCN(CC)CCNC(=S)Nc1ccc(F)cc1	3.9%	4.5%	-38.6%	0.4	28.2µM*	-14.0%
O=C(c1cc([N+](=O)[O-])ccc1Cl)N1CCN(Cc2ccccc2)CC1	1.6%	-6.7%	70.8µM*	-1.1	-11.4%	-12.8%
COc1ccc(-c2noc(CSc3nnc(C)n3-c3cccc(C)c3)n2)cc1	nt	nt	-20.0%[59 µM]	nt	nt	13.2%
Cc1cccc(N2CCN(Cc3nc(-c4cccc(Oc5ccccc5)c4)oc3C)CC2)n1	-2.0%	1.6%	39.8µM*	-1.0	3.4%	-2.4%
Cc1ccc(C(=O)Nc2sc(C)c(C)c2C(=O)c2ccccc2)cc1	-1.5%	2.99µM*	8.91µM*	-2.9	20µM*	44.7µM*
CN1CCCN(Cc2cccc3ccccc23)CC1	-0.8%	7.3%	nt	-1.6	-29.8%	0.3%
S=c1[nH]nc(-c2ccco2)n1/N=C/c1c(Cl)cccc1Cl	-1.3%	-5.7%	0.398µM*	0.5	-14.5%	13.6%
Cc1ccc(NC(=O)C2CCC(CNS(=O)(=O)c3ccc4c(c3)CCCC(=O)N4)CC2)cc1F (configuration not stated)	nt	nt	6.4%[59 µM]	nt	nt	3.9%
CCOC(=O)c1cccc(NC(=O)c2cc3c(Cl)nc4ccc(C)cc4c3s2)c1	nt	nt	-24.4%[59 µM]	nt	nt	4.1%
Cc1cc(Cl)ccc1OCCCC(=O)N1CCOCC1	-0.9%	-6.1%	?	-1.0	8.2%	-7.6%
O=C1C(Cl)=C(Nc2ccccc2)C(=O)c2ccccc21	-0.8%	-15.0%	?	-1.9	1.2%	3.4%
Cc1ccc(NCC(O)C(O)C(O)CO)cc1C (configuration not stated)	-2.2%	-4.3%	?	-0.1	9.6%	12.6%
CN1CCCN(S(=O)(=O)c2cccc(Cl)c2Cl)CC1	1.1%	-10.7%	44.7µM*	-1.3	11.1%	-20.0%
Cc1nc(NC(=O)c2ccc(Cl)cc2)sc1-c1csc(Nc2cccc(F)c2)n1	-9.5%	nt	50.1µM*	nt	4.5%	nt
Cc1ccc2[nH]cc(C(=O)CCl)c2c1	-0.5%	15µM*	?	-0.3	11.7%	-22.9%
CC1CCc2[nH]c3ccc(C(=O)N(C)CC(=O)Nc4ccccc4Br)cc3c2C1 (configuration not stated)	2.9%	-1.3%	44.7µM*	3.3	nt	-1.0%
Cc1sc(NC(=O)C2=COCCO2)nc1-c1ccc(F)cc1	-13.8%	-15.4%	79.4µM*	0.1	nt	5.2%
CCOc1ccccc1-c1nc(C(N)=O)c2[nH]c(=O)n(-c3cccc(C)c3)c2n1	-1.6%	-2.0%	-8.3%[59 µM]	1.7	-7.0%	7.3%
CC(C)Oc1ccccc1-c1nc(SCC(=O)c2ccc(F)cc2)n[nH]1	nt	nt	1.8%[59 µM]	nt	nt	-6.4%
COc1ccc(C(c2c(O)cc(C)n(Cc3ccco3)c2=O)N2CCN(c3ccccc3)CC2)cc1 (configuration not stated)	nt	nt	?	nt	nt	0.8%
CC(C)COc1ccc(C(=O)Nc2ccc([N+](=O)[O-])cc2)cc1	-0.5%	?	23.6%[59 µM]	0.0	-8.6%	-14.6%
O=[N+]([O-])c1cc(S(=O)(=O)Nc2ccccc2)ccc1N1CCN(c2ccccc2)CC1	1.3%	-8.4%	31.6µM*	-1.3	18.8%	0.3%
O=S(=O)(O)c1ccc(SCc2ccccc2)nc1	nt	21.2µM*	nt	-2.9	nt	?
SMILES	Mm-Cpn inhibitor	PLK1 PBD block	G9a block	CCT modulator	Sfp PPTase inh	VDR inh
COc1ccc(N=C2NC(=O)S/C2=C\c2ccc(N(C)C)cc2)cc1	-4.3%	?	-41.8%[59 µM]	-0.6	-6.9%	-0.6%
CCc1ccc(CNC(=O)c2cnc3sc(N4CCCCCC4)nn3c2=O)cc1	nt	nt	9.3%[59 µM]	nt	nt	11.9%
CCOC(=O)c1nnsc1NC(=O)Nc1ccc(OC)cc1	-0.3%	-8.5%	39.8µM*	2.1	13.2%	4.0%
CCS(=O)(=O)N1CCN(CC(=O)NC2CCCCC2)CC1	2.3%	21.2µM*	nt	0.6	11.5%	-3.4%
C=CCc1cccc(OC)c1OCCOCCn1ccnc1	1.8%	-14.6%	?	0.4	-74.7%	-4.9%
O=C(Nc1ccc(F)cc1F)N1CCc2c(sc3c2CCCC3)C1c1ccc(F)cc1 (configuration not stated)	nt	nt	-1.1%[12.7 µM]	nt	nt	-0.9%
CN(CCc1ccccn1)C(=O)CC1C(=O)NCCN1Cc1ccc(-c2ccccc2)cc1 (configuration not stated)	-0.4%	-7.9%	56.2µM*	-0.2	50.1µM*	9.2%
CCc1ccccc1NC(=O)c1ccc2nc(N3CCOCC3)sc2c1	-2.0%	-16.7%	-13.3%	0.6	6.7%	-12.1%
COc1ccc(-c2csc(Nc3cccc(C)n3)n2)cc1C	-16.7%	-11.7%	50.1µM*	1.0	-16.2%	7.9%
[O-]/C(=C(\C(=S)Nc1ccc(Cl)cc1)[n+]1ccccc1)c1ccc(OC(F)F)cc1	1.3%	?	11.2µM*	-1.0	50.1µM*	?
COC(=O)c1ccc(CO/N=C/c2ccccc2OC)cc1	?	-11.7%	191.1%	1.7	-14.7%	3.1%
CO/N=C\CC(=O)Nc1ccc(Cl)cc1Cl	-2.3%	21.2µM*	10.1%[59 µM]	-0.4	-6.9%	?
CCCCC/C=C\C/C=C\CCCCCCCC(=O)NC(C)C(=O)O (configuration not stated)	nt	nt	nt	nt	11.3%	-9.0%
COc1cc(-c2cc(OC)c3c(C)oc(C)c3c(=O)c2)ccc1OC(=O)c1ccccc1F	nt	nt	?	nt	nt	24.0%
O=[N+]([O-])c1ccc(-n2nncc2-c2ccc(Cl)cc2)cc1	0.4%	-13.7%	-13.2%[59 µM]	-3.3	12.5%	3.6%
COc1ccc(/C=C/C(=O)c2ccccc2)cc1COc1ccccc1F	0.0%	0.5%	nt	-1.3	89.1µM*	9.9%
CC(=O)Nc1ccc(S(=O)(=O)c2cc(O)ccc2O)cc1	0.8%	-13.8%	12.6µM*	0.8	-21.9%	10.0%
CC(=O)c1cccc(OCC(O)CN2CCN(S(=O)(=O)c3c(F)cccc3F)CC2)c1 (configuration not stated)	-0.5%	18.9µM*	-31.7%[2.33 µM]	-2.4	?	-26.4%
O=C1CN(c2ccccc2)C(=S)N1C(=O)c1ccccc1	1.0%	26.7µM*	nt	0.4	50.1µM*	-28.0%
[O-]C(=C(C(=S)Nc1cccc2ccccc12)[n+]1ccccc1)c1ccc2c(c1)OCCO2	nt	?	nt	-3.6	nt	-3.3%
COc1ccccc1NC(=S)NCc1ccc(S(N)(=O)=O)cc1	2.8%	-20.4%	?	-4.8	10.4%	-15.6%
COc1ccccc1C(=O)N1CCC(N2CCN(c3ccccc3)CC2)CC1	-2.1%	-1.7%	35.5µM*	-0.3	-19.5%	-7.0%

High-throughput results from PubChem.
